# In all, about 350,000 compounds went through this assay and about 5,500 (1.6%) were called active.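 The calls were made as follows: active = significant combined selectivity score with lowered wild-type GFP, culture density cut under 30%, mutant RFP and density less affected; inactive = any of these conditions unmet.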 Many of the other results were omitted from the sample, so actives are more common in it than they were.
# Test: reduced GFP signal of wild-type E. coli, primary screen, bacterial rRNA inhibitor project, GFP/RFP fluorescence, OD600, single point (AID 720706)
# Conditions: E. coli WT GFP vs humanized-ribosome RFP mutants, 24 h; GFP signal change (wild-type ribosome): stronger effect = lower value, DMSO median 0, no signal -100; OD600 change: measured here: OD600 growth, DMSO median 0, no signal -100; RFP signal change: measured here: RFP humanized mutant strains, DMSO median 0, no signal -100, concentration not given here
SMILES,GFP signal change (wild-type ribosome),OD600 change [%],RFP signal change [%]
O=c1oc2ccccc2c(NC2CCCCC2)c1NS(=O)(=O)c1ccc(Cl)cc1,11.9% (inactive),7.09,-0.375
COc1ccc(/C=C/C(=O)Nc2cccnc2)cc1OC,-20.8% (active),-6.64,-4.77
O=C(/C=C/c1ccc(Cl)c([N+](=O)[O-])c1)c1ccc(O)cc1,-26.1% (active),-2.69,9.14
COc1ccc(NS(=O)(=O)c2cccc(C(=O)NCCc3ccc(S(N)(=O)=O)cc3)c2)cc1,-0.729% (inactive),-4.13,2.24
COc1ccc(NC(=O)N(C)C[C@@H]2OCCCC[C@H](C)Oc3ccc(NS(=O)(=O)c4cn(C)cn4)cc3C(=O)N([C@@H](C)CO)C[C@@H]2C)cc1,-1.73% (inactive),-0.21,1.12
O=C(NCCCN1CCN(c2ccc(F)cc2)CC1)Nc1ccc([N+](=O)[O-])cc1,-23.1% (active),-16.1,9.67
CCCNC(=O)N(C)C[C@H]1Oc2ncc(-c3ccccc3F)cc2C(=O)N([C@@H](C)CO)C[C@H]1C,-0.164% (inactive),9.97,0.69
Cc1ccc(C(=O)C[n+]2cc(-c3ccccc3)n3c2CCCCC3)cc1,-44.5% (inactive),-43.4,50.7
CCOc1cc(NS(=O)(=O)c2ccc(OC)cc2)c(OCC)cc1NC(C)=O,12.2% (inactive),0.765,1.03
Cc1ccccc1-c1cnc2c(c1)C(=O)N([C@H](C)CO)C[C@H](C)[C@@H](CN(C)C(=O)c1ccccc1)O2,-6.69% (inactive),1.45,1.42
COc1ccc(-c2nn(-c3ccccc3)cc2/C=C\C(=O)N2CCOCC2)cc1[N+](=O)[O-],-3.42% (inactive),3.96,-1.95
Cc1cccc(N=Nc2c(O)[nH]c3ccc(F)cc23)c1,-28.8% (active),13.6,8.49
O=C(NNC(=S)Nc1ccc(Br)cc1Cl)c1ccco1,-55.5% (inactive),-76.6,-26.1
O=c1ccc2cc(S(=O)(=O)Nc3ccccc3F)ccc2o1,6.96% (inactive),12.1,8.39
COc1ccccc1S(=O)(=O)N[C@@H]1CC[C@H](CCn2cc(C3CCCC3)nn2)O[C@H]1CO,1.1% (inactive),3.92,-3.27
CO[C@H]1CN(C)C(=O)c2cc(NC(=O)c3cnccn3)ccc2OC[C@H](C)N(C(=O)C2CC2)C[C@H]1C,1% (inactive),-0.758,-0.83
CC[C@@H]1CC=CC[C@H](C)Oc2ccccc2C(=O)N(C)[C@H](Cc2ccccc2)C(=O)N1 (mixture of isomers),-6.42% (inactive),-18.3,-6.01
Cc1cc2cc(CN(Cc3cccs3)Cc3nnnn3CC3CCCO3)c(=O)[nH]c2cc1C (configuration not stated),-7.06% (inactive),-4.84,-2.86
COc1ccc2oc(C(=O)NCC(Cc3ccccc3)N(C)C)c(C)c2c1 (configuration not stated),0.609% (inactive),-7.21,3.26
Oc1ccc(/C=N/N(Cc2ccccc2)c2ccccc2)cc1,-13.9% (inactive),-1.62,0.2
C[C@@H]1CN([C@H](C)CO)S(=O)(=O)c2ccc(C#CC3CC3)cc2O[C@H]1CN(C)C(=O)C1CCCCC1,-17.1% (inactive),-48,15.7
COC(=O)c1c(C)cc(O)c(C)c1O,-0.355% (inactive),5.33,0.38

SMILES,GFP signal change (wild-type ribosome),OD600 change [%],RFP signal change [%]
COc1ccc(OC)c(/C=C/C(=O)c2ccc3c(c2)OCO3)c1,0.015% (inactive),-9.29,-8.02
O=c1[nH]c(CSc2ccccc2)nc2c1oc1ccccc12,4.21% (inactive),3,-8.61
COC(=O)C1=C(C)N(Cc2cccc(C(F)(F)F)c2)C(=NCc2ccccc2)NC1c1ccc(Cl)cc1 (configuration not stated),-51.5% (inactive),-79.1,-15.9
COc1ccc(OC)c(CN2CCN(C(=O)CNC(=O)c3cc(C)cc(C)c3)CC2)c1,4.96% (inactive),-6.51,0.577
CCCNC(=O)N1[C@H](CO)[C@@H](c2ccc(-c3ccc(C(=O)N(C)C)cc3)cc2)[C@@H]1C#N,6.87% (inactive),16.3,-2.83
Cc1ccccc1OCCC(=O)OCC(=O)NC(C)c1ccccc1 (configuration not stated),-11.5% (inactive),-7.58,0.763
COCC(=O)N[C@H]1C=C[C@H](CC(=O)N2CCCCC2)O[C@H]1CO,0.044% (inactive),2.08,0.319
CC(=O)Nc1ccc(NC(=O)CSc2nnnn2-c2ccccc2F)cc1,4.89% (inactive),2.23,-0.743
O=C(c1cnccn1)N1CC(=O)N2[C@H](C1)[C@@H](c1ccc(C3=CCCCC3)cc1)[C@@H]2CO,3.19% (inactive),-21.9,1.94
O=C(Nc1ccc(N2CCN(C(=O)c3ccccc3)CC2)c(Cl)c1)c1ncn[nH]1,-24.4% (active),-14.7,0.07
COC(=O)c1cc(C)sc1NC(=O)CC1Nc2ccccc2NC1=O (configuration not stated),-18.4% (active),-7.76,12.5
Cc1cc(=O)[nH]c(N/N=C/c2c(C)nn(-c3ccccc3Cl)c2Cl)n1,-2.91% (inactive),6.48,-1.95
C/C=C/c1ccc([C@@H]2[C@H](CO)N(CC3CCCC3)C23CN(C(=O)CC2CC2)C3)cc1,-14.4% (inactive),-40,32.6
CCCn1c(NC(=O)C23CC4CC(CC(O)(C4)C2)C3)nc2ccccc21,-30.1% (inactive),-35.7,3.93
CCC(CC)c1nnc(NC(=O)C2CCN(C(=O)c3ccco3)CC2)s1,-22.2% (active),-16.6,-5.86
C[C@@H]1CN([C@H](C)CO)C(=O)c2c(c3ccccc3n2C)-c2ccccc2CO[C@@H]1CN(C)Cc1ccccc1C(F)(F)F,3.48% (inactive),-2.02,-4.51
COc1ccc(C2=CN(Cc3ccccc3)C(c3ccc(OC)cc3)CC2=O)cc1 (configuration not stated),-23.8% (inactive),-12.9,3.14
O=S1(=O)N=C(N(CCO)/N=C/c2ccccc2F)c2ccccc21,-21.1% (active),-9.01,2.34
O=C(NCCCN1CCOCC1)c1ccc([N+](=O)[O-])cc1[N+](=O)[O-],7.34% (inactive),6.35,-0.35
CC(C)C#Cc1ccc2c(c1)O[C@@H](CN(C)C(=O)CN(C)C)[C@@H](C)CN([C@H](C)CO)S2(=O)=O,2.76% (inactive),1.18,-1.07
CCc1cc(C(=O)OC)c(NC(=O)CC2Sc3ccc(C(F)(F)F)cc3NC2=O)s1 (configuration not stated),0.188% (inactive),4.88,-2.55
COC(=O)C[C@@H]1C[C@H]2c3cc(NC(=O)NC4CCCC4)ccc3O[C@H]2[C@H](CO)O1,-0.054% (inactive),-2.88,1.29

# — PubChem BioAssay AID720706 (Broad Institute, 2013)
